Laboratory results reported in PubChem BioAssay AID977606 (Broad Institute, 2014).
Screen size: about 1,500 compounds; about 430 (29%) were called active. Only a sample is shown. Results with a measured potency or affinity are listed apart. A number with no mark means an inactive call. No rule for the calls is given here.

experiment: glucose-independent GLuc insulin release activation – cell-based, INS-1E, Gaussia luciferase, luminescence, cherry-pick, counter-screen for glucose-dependent insulin secretion activators, dose response (AID 977606); conditions: INS-1E Gaussia luciferase insulin secretion, no glucose, 100% = twice neutral-control luminescence; series mostly up to 35 µM; activation: at the top concentration;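 also: 0% = median of neutral control wells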

Compound | activation [%] | outcome
CC1CC1C(=O)Nc1cc(C(F)(F)F)ccc1N1CCOCC1 (centres undefined) | -7.62 | –
O=C(N=C1SC2CS(=O)(=O)CC2N1c1ccc(F)c(Cl)c1)C1CC1 (centres undefined) | 13.8 | –
CCCc1nc(-c2cc3cc(C)ccc3[nH]c2=O)no1 | 43.8 | –
CC(=O)N1CCN(c2nnc(-c3ccc(C)cc3)c3ccccc23)CC1 | -0.606 | –
Cc1ccc(-c2ccc([C@@H]3[C@@H]4CN(Cc5ccccc5F)C[C@H]3N4)cc2)cc1 | 5.14 | –
CC1Oc2ccccc2N(Cc2cccc(F)c2)C1=O (centres undefined) | 11.7 | –
O=c1c2sccc2n(Cc2cccc(F)c2)c(=O)n1-c1ccc(F)cc1 | -6.27 | –
COc1ccc(CN(C)C(=O)COc2cccc(-n3cnnn3)c2)cc1OC | 9.02 | –
COc1cc(/C=N/NC(=O)CNC(=O)c2cccs2)ccc1O | 0.237 | –
O=C(Nc1ccc(F)cc1)C1COc2ccccc2O1 (centres undefined) | -15.7 | –
CN(C(=O)c1ccc(C#N)cc1)c1nnc(-c2cnccn2)s1 | -8.7 | –
CC(C)CCn1c(=O)c2ccccc2n2c(CN3CCOCC3)nnc12 | 8.19 | –
COc1ccc(C(=O)/C=C2/c3ccccc3CC(C)(C)N2C)cc1OC | 16.4 | –
O=C(NC(=S)Nc1cccc2[nH]ncc12)c1ccccc1 | -4.69 | –
Nc1[nH]c(C(=O)c2ccccc2)c(-c2ccncc2)c1C(=O)NCc1cccc2ccccc12 | -26.7 | –
COc1cc(CN2CCC(n3nccc3NC(=O)C3CCOC3)CC2)ccc1F (centres undefined) | -17.1 | –
COc1ccc(C(=O)c2cnc[nH]2)cc1OC | -0.483 | –
COc1ccc(C(=O)O/N=C(\N)c2ccc(OC)c(OC)c2)cc1 | -1.47 | –
COc1ccc(C(=O)c2ccc(OC)c(OC)c2)cc1 | -2.11 | –
COc1ccc(-c2nc(N)ncc2-c2ccc(OC)c(OC)c2)c(O)c1 | 10.8 | –
c1ccc(-c2nnc3n2-c2ccccc2SC3)cc1 | 0.882 | –
COCCOC(=O)C1=C(C)NC(=O)N(C(C)=O)C1c1ccc(Cl)cc1 (centres undefined) | -0.928 | –
Cc1cc2nc(-c3ccc(Cl)cc3)c(Cc3ccsc3)n2c(C)c1Br | -6.36 | –

Compound | activation [%] | outcome
CCn1c(C)nc2cc(S(=O)(=O)C(F)(F)F)ccc21 | -6.94 | –
COc1cc2[nH]c3c(Cl)ncnc3c2cc1OC | -0.758 | –
COc1ccc(CC(=O)O/N=C(\N)c2ccccc2)cc1OC | -0.902 | –
COc1ccc(/C=N/NC(=O)CCOc2ccccc2C)cc1OC | 11.2 | –
COc1ccc(/C=N/NC(=O)Cn2nnc3ccccc32)cc1OC | -12.4 | –
CNS(=O)(=O)c1ccc2c3c(cccc13)C(=O)N2 | 3.01 | –
CCOC(=O)c1c(N)c(C#N)c2n1CCCC2 | -4.2 | –
O=S(=O)(c1ccc(Cl)nc1)N1CCc2ccccc21 | -0.653 | –
COc1ccc(CC(=O)OCC(=O)N2CCCc3ccccc32)cc1OC | 0.376 | –
COc1ccc(NC(=O)C2CCCN2S(=O)(=O)c2ccc3c(c2)CC(C)N3C(C)=O)cc1OC (centres undefined) | -7.94 | –
COc1ccc(C2=NOC(C(=O)Nc3cccnc3)C2)cc1OC (centres undefined) | 9.59 | –
CCOC(=O)c1sc2ncn(/N=C/c3cccnc3)c(=O)c2c1C | -12.6 | –
COc1cc(C(=O)Nc2ccn(C)n2)ccc1OC(F)F | 7.47 | –
O=c1c2ccccc2nc(-c2ccco2)n1/N=C/c1ccco1 | -8.39 | –
O=c1c2ccccc2nc(-c2ccco2)n1Cc1ccccc1 | -3.55 | –
O=C([C@H]1O[C@@H](n2ccc(=O)[nH]c2=O)[C@H](O)[C@@H]1O)N1CCN(c2ccc(Cl)cn2)CC1 | 68.2 | –
Cc1nc2ccccc2c(=O)n1CCCN1CCOCC1 | -11.5 | –
CCCn1nc(C(=O)NC2CC2)c2ccccc2c1=O | -5.12 | –
CCOCCCn1c(SCc2ccccc2)nnc1-c1ccncc1 | 6.18 | –
CC(C)c1ccc(NC2CCCN(C(=O)c3cccnc3)C2)cc1 (centres undefined) | -5.56 | –
COc1ccc(CCn2ccc(O)c(Cc3c(F)cccc3Cl)c2=O)cc1OC | -4.25 | –
CCN(C[C@H]1N[C@@](CC)(C(=O)OC)[C@H]2C(=O)N(C)C(=O)[C@@H]12)S(=O)(=O)c1ccc(OC)cc1 | -1.45 | –
COc1ccc(CCC(=O)NC2CCC(C)CC2)cc1 (centres undefined) | -4.09 | –

Compound | activation [%] | outcome
COC(=O)C1=C(C)NC(=S)NC1c1ccc(OC)cc1 (centres undefined) | 7.53 | –
CNc1nc(Nc2ccccc2)nc(OCC(F)(F)F)n1 | 8.61 | –
CCCCN(Cc1nc2ccccc2c(=O)[nH]1)C(=O)c1nn(C)c(=O)c2ccccc12 | -9.37 | –
c1cn2cc(-c3ccc(CN4CCOCC4)cc3)ccc2n1 | -12.3 | –
CC(C)CN(C(=O)C1CCCCC1)C1CCS(=O)(=O)C1 (centres undefined) | -8.45 | –
Cc1ccc(CN(C(=O)c2cccs2)C2CCS(=O)(=O)C2)cc1 (centres undefined) | 11 | –
Cc1c(Cc2ccccc2)sc(NC(=O)C(C)(C)C)c1C(N)=O | 38.4 | –
Cc1c(Cc2ccccc2)sc(NC(=O)c2ccco2)c1C(N)=O | -3.42 | –
COC(=O)c1cc(S(=O)(=O)NCC2CCN(Cc3cc(C)ccc3C)CC2)c[nH]1 | 8.92 | –
Cc1ccc(C)c(OCC(=O)Nc2cc(NC(=O)COc3cc(C)ccc3C)cc(C(=O)O)c2)c1 | -15.1 | –
Cc1ccc(C)c(OCC(=O)NCC(C)(C)N2CCOCC2)c1 | -11.9 | –
O=C1CC(=O)Nc2cc(S(=O)(=O)NCc3cccs3)ccc2N1 | -3.25 | –
O=C1CSC(c2cccc(O)c2)N1Cc1ccccc1 (centres undefined) | -0.893 | –
CC(C)Cc1nc2oc3c(NCc4cccnc4)ncnc3c2c2c1CCC2 | -15 | –
CCOC(=O)C1CCCN(C(=O)c2ccccc2OC(F)(F)F)CC1 (centres undefined) | 1.8 | –
CN(C)N1C(N)=C(C#N)C(c2ccc(F)cc2)C2=C1CCCC2=O (centres undefined) | 7.12 | –
O=c1c2ccccc2c(-c2ccccc2)nn1-c1ccccn1 | -6.35 | –
O=C(O)c1ccc(-n2nc(-c3ccccc3)c3ccccc3c2=O)cc1 | -3.75 | –
Cc1ccccc1SC1CCN(C(=O)C2CCC(=O)N(C3CC3)C2)CC1 (centres undefined) | 0.358 | –
COc1ccc(CCNC(=O)C(=O)c2c(C)n(C)c3ccccc23)cc1OC | -5.15 | –
CCc1nc(N)nc(N)c1-c1ccc(Cl)c(N=[N+]=[N-])c1 | – | inactive
COc1ccc(C(C)=O)cc1CSCc1cc(C(C)=O)ccc1OC | 0.399 | –
CN(C)CCCN(C(=O)CCOc1ccccc1)c1nc2c(F)cccc2s1 | 22.9 | –

Compound | activation [%] | outcome
COc1ccc(CCNC(=O)CCn2c(=O)c3cccn3c3cccnc32)cc1OC | -8.89 | –
COc1ccc(C2=NN(C(=O)c3ccco3)C(c3cccs3)C2)cc1OC (centres undefined) | 2.94 | –
CC(=O)N1CCN(c2nnc(-c3ccccc3)c3ccccc23)CC1 | -7.28 | –
COc1ccc(-c2cnnn2-c2ccc(N)cc2)cc1OC | 14.5 | –
CCOC(=O)c1cc(-c2ccncc2)nc2c1c(C)nn2-c1ccccn1 | -12.8 | –
CCOC(=O)c1nc2nc(-c3cccs3)cc(C(F)(F)F)n2n1 | -2.27 | –
CCN(CC)C(=O)C1(P(=O)(c2ccccc2)c2ccccc2)CCC1 | 3.86 | –
CCCNC(=O)C1(C)CCCN(Cc2cccn2C)C1 (centres undefined) | 2.12 | –
CC(C)(C)c1ccc(S(=O)(=O)N2CC(C(=O)O)Oc3ccc(Cl)cc32)cc1 (centres undefined) | -17.2 | –
N#CCCCc1cc2ccccc2cn1 | -1.65 | –
Cc1cc(Br)c2c(c1)C1(OCCO1)C(=O)N2 | -15.4 | –
CCCc1c(C)c2ccc(OCC(C)=O)cc2oc1=O | 31.2 | –
CNc1nc(-c2ccccc2)cc(-c2ccccc2)n1 | -10.1 | –
CCS(=O)(=O)c1nc(S(=O)(=O)c2ccc(C)cc2)c(N2CCC(O)CC2)s1 | 5.07 | –
O=C(Cn1cnc2sc(-c3ccccc3)cc2c1=O)NCCc1ccccc1 | -15.1 | –
COc1ccc(/C=N/NC(=O)Cn2cnc3ccccc3c2=O)cc1OC | 6.92 | –
O=C(Nc1cccc(Cl)c1)c1cnn2cccnc12 | 20.9 | –
COc1ccc(C(C)=O)cc1Cn1cnc2c(cnn2C)c1=O | 3.6 | –
CCc1nc2ccc(C(=O)NCCCN(C)C)cn2c1N(C)Cc1ccc(OC)cc1 | -1.71 | –
COc1ccc(C2=NN(C(=O)c3ccco3)C(c3ccco3)C2)cc1OC (centres undefined) | -1.59 | –
O=C(CCn1ccc2cc(S(=O)(=O)N3CCCC3)ccc21)NCc1cccc(F)c1 | -20.7 | –
Cc1cc(Cl)ccc1-c1nc(NCc2ccccc2)nc2ccsc12 | 13.2 | –
c1ccc(CNc2nc(Oc3ccncc3)c3sccc3n2)cc1 | -5.34 | –

Compound | activation [%] | outcome
COc1ccc(C2C3CCCCC3(O)CCN2C(=O)c2cccs2)cc1 (centres undefined) | -6.6 | –
CCn1c(SCc2cc(=O)[nH]c3ccccc23)nc2c1c(=O)n(C)c(=O)n2C | -0.85 | –
C=CCN(Cc1ccc(OC)c(OC)c1)C(=O)N1CCOCC1 | 5.63 | –
S=C(NCc1ccccc1)Nc1ccc2cn[nH]c2c1 | -12.7 | –
CCC(=O)Nc1nnc(Sc2ccc(N(C)C)cc2)s1 | -2.97 | –
CCSc1nnc(NC(=O)c2csc(C)c2)s1 | 3.32 | –
CCOc1ccc(CCNC(=O)CCC(=O)c2cccs2)cc1OCC | -12.3 | –
COCCn1c(=O)[nH]c2cc(C(=O)Nc3cc(OC)c(OC)c(OC)c3)ccc2c1=O | 8.32 | –
CCOC(=O)Cc1csc(NC(=O)c2ccc(OC)c(OC)c2)n1 | 6.38 | –
COCCNC(=O)CCCn1c(=O)c2ccccc2n(Cc2ccccc2C#N)c1=O | -18.3 | –
COc1ccc(CCNS(=O)(=O)c2ccc(Cl)s2)cc1OC | -2.93 | –
O=C(c1cc(-c2ccc(F)cc2)nc2ccccc12)N1CCN(C2CCS(=O)(=O)C2)CC1 (centres undefined) | 0.694 | –
O=C(Nc1ccc(C(=O)N2CCCC2)cc1)c1cccc(C(F)(F)F)c1 | 6.96 | –
CCOc1ccc(CCNC(=O)COc2cc(=O)n(C)c3ccccc23)cc1OCC | 16.5 | –
O=S1(=O)c2ccccc2OC(COCc2ccccc2)CN1C1CC1 (centres undefined) | 2.22 | –
CC(C)Oc1cccc(C(=O)C2CCCN(C(=O)CCc3cnn(C)c3)C2)c1 (centres undefined) | -11.9 | –
COc1ccc(-c2nnc3sc(-c4cccs4)nn23)cc1OC | -0.837 | –
c1csc(-c2nc(NCC3CCCO3)c3ccccc3n2)c1 (centres undefined) | 9.46 | –
Cc1cc(NC(=O)COC(=O)c2oc3c(Cl)cccc3c2C)no1 | -1.82 | –
COc1cc(/C=N/Nc2cc(C)nc(NS(=O)(=O)c3ccc(C)cc3)n2)ccc1O | -9.01 | –
CCOc1nc(NC(=O)NS(=O)(=O)Oc2ccccc2Cl)nc(-c2ccccc2)n1 | -8.66 | –
CCOc1ccccc1CNS(=O)(=O)c1cnc[nH]1 | 0.89 | –
